Experimental data reported in PubChem BioAssay (Tox21).
Results filed as inconclusive are left out. Active and inactive are the calls of the source. Unless noted, calls come from the whole dose curve; as a rule, active = well fitted curve in the direction sought with a large enough effect in the repeat runs; inconclusive = weak or mixed curves; inactive = no such curve, though single readings can be large; an effect the other way counts as inactive or inconclusive.

Key:
[1] = target: Progesterone receptor (Homo sapiens) (UniProt P06401); assay: qHTS assay to identify small molecule agonists of the progesterone receptor (PR) signaling pathway (AID 1346784; calls by dose curve; note: nearly all actives have a fitted effect of over 30% in size)
Sequence of Progesterone receptor (Homo sapiens) (P06401 whole entry, looked up): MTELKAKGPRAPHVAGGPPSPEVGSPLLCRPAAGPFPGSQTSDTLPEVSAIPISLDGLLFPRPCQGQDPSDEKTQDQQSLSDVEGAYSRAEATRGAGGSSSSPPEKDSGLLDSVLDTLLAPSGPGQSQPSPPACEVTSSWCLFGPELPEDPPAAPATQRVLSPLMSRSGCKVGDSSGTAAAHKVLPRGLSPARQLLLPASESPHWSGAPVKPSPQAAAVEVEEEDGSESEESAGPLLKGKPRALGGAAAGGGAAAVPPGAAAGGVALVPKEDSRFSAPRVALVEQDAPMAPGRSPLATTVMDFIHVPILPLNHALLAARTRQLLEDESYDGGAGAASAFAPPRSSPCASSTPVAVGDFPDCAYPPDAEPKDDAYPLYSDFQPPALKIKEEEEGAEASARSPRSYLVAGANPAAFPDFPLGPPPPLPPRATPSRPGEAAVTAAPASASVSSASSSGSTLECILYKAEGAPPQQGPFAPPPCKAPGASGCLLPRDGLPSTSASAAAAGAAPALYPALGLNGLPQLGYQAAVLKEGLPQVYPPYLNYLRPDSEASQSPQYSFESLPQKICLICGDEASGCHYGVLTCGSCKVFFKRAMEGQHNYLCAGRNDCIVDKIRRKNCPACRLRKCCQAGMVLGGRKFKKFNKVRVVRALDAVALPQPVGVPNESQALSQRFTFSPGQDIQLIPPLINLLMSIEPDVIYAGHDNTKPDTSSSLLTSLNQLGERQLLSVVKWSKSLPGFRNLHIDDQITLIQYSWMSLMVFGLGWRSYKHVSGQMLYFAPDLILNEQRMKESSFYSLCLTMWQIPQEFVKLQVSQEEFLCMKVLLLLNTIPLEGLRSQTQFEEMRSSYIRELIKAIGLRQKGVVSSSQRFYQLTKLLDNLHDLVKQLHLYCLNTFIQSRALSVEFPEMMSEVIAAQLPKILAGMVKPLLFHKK
Method in brief: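 Agonist qHTS: compounds pinned onto 3,000 PR-UAS-bla HEK 293T cells per well in charcoal-stripped serum medium, 16hr at 37C, then beta-lactamase activity measured by LiveBLAzer FRET fluorescence after 2 hours at room temperature.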

[2] = target: Progesterone receptor (Homo sapiens) (UniProt P06401); assay: qHTS assay to identify small molecule antagonists of the progesterone receptor (PR) signaling pathway (AID 1346795; active = well fitted inhibition curve with a large enough effect in the signal ratio in the repeat runs, not every such curve was filed as active; the % refers to the signal ratio)
Method in brief: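 Antagonist mode with agonist R5020 at 1 nM final and 16 hr incubation at 37C. Reporter was beta-lactamase driven by UAS in HEK293T (PR-UAS-bla), 2% charcoal-stripped serum; signal from LiveBLAzer FRET substrate, 2 hr at room temperature.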

[3] = qHTS assay to identify small molecule agonists of the progesterone receptor (PR) signaling pathway - cell viability counter screen (AID 1346799; calls by dose curve; note: nearly all actives have a fitted effect of over 45% in size; note: potency is the fitted concentration of half-maximal effect)
Method in brief: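 Cytotoxicity measured by CellTiter-Glo luminescence (30 min, RT) in the same wells as the PR beta-lactamase agonist read. Those HEK293T cells had 16 h compound treatment at 37 C in 2% charcoal-stripped FBS medium.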

[4] = qHTS assay to identify small molecule antagonists of the TGF-beta/Smad signaling pathway - cell viability counter screen (AID 1346824); note: nearly all actives have a fitted effect of over 50% in size
Method in brief: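 Cytotoxicity counter-screen run in the same wells as the beta-lactamase Smad reporter read: CellTiter-Glo luminescence after 30 min at room temperature. HEK 293T SBE-bla cells had 5 hr compound exposure at 37 C with TGF-beta1 (0.25 ng/mL stock).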

[5] = qHTS assay to identify small molecule agonists of the TGF-beta/Smad signaling pathway - cell viability counter screen (AID 1346829); note: top concentration of the series differs between compounds; nearly all actives have a fitted effect of over 45% in size
Method in brief: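 Cytotoxicity counter screen: CellTiter-Glo luminescence (30 min, room temperature) measured in the SBE-bla HEK 293T reporter wells after 5 hr compound treatment at 37 C and the 2 hr substrate step.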

[6] = qHTS assay to identify small molecule agonists of the TGF-beta/Smad signaling pathway (AID 1346859; active = well fitted activation curve with a large enough effect in the signal ratio in the repeat runs, not every such curve was filed as active; the % refers to the signal ratio; note: series mostly up to about 77 µM)
Method in brief: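 Fluorescence (ex 405 nm; em 460 and 530 nm) was read 2 h after LiveBLAzer FRET substrate at RT. The preceding compound treatment of overnight-plated SBE-bla HEK293T cells lasted 5 h at 37 C.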

[7] = target: Thyrotropin-releasing hormone receptor (Homo sapiens) (UniProt P34981); assay: qHTS assay to identify small molecule antagonists of the thyrotropin-releasing hormone receptor (TRHR) signaling pathway (AID 1346877; active = well fitted inhibition curve with a large enough effect in the repeat runs, not every such curve was filed as active; note: series mostly up to about 51 µM)
Sequence of Thyrotropin-releasing hormone receptor (Homo sapiens) (P34981 whole entry, looked up): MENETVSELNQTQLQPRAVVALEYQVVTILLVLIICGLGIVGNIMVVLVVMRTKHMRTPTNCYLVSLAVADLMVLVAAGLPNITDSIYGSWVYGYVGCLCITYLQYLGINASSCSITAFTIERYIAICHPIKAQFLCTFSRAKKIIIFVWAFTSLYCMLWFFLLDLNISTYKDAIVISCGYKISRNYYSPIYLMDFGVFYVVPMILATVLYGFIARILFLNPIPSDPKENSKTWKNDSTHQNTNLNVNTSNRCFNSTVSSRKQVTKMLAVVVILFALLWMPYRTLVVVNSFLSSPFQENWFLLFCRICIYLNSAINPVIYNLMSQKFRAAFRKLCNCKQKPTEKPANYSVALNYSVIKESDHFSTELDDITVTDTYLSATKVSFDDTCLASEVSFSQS
Method in brief: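 HEK293/TRHR cells, 18 h, 37 °C; Ca2+ dye 2 h; cpd 5 min RT; TRH 1 nM final; fluorescence read 3 min, 1 s intervals; 15 concs, triplicate.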

[8] = target: Thyrotropin-releasing hormone receptor (Homo sapiens) (UniProt P34981); assay: qHTS assay to identify small molecule agonists of the thyrotropin-releasing hormone receptor (TRHR) signaling pathway (AID 1346891; calls by dose curve; note: series mostly up to about 58 µM)
Method in brief: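 Agonist-mode intracellular calcium readout: kinetic fluorescence over 3 min at 1 s intervals after compound addition to TRHR-HEK293 cells (18 h seeded, 2 h dye-loaded at 37 C). Fifteen concentrations, triplicates.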

[9] = Human pregnane X receptor (PXR) small molecule agonists, qHTS cell viability counter screen (AID 1346977); note: nearly all actives have a fitted effect of over 50% in size; note: potency is the fitted concentration of half-maximal effect
Method in brief: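 Same-well viability read: CellTiter-Fluor added after 23 hr compound exposure, fluorescence measured 1 hr later. Cells were PXR-Luc HepG2 seeded at 2,000/well in 5% charcoal-stripped FBS medium, rested 5 hr before dosing at 37 C.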

[10] = Caspase-3/7 induction in HepG2 cells by small molecules, qHTS assay (AID 1346978); note: nearly all actives have a fitted effect of over 15% in size
Method in brief: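 Caspase-3/7 induction was measured by Caspase-Glo 3/7 luminescence (30 min, room temperature) after a 17 hr compound exposure of wild-type HepG2 cells seeded at 2,000 per well and pre-incubated 5 hr.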

[11] = Caspase-3/7 induction in CHO-K1 cells by small molecules, qHTS assay (AID 1346980); note: nearly all actives have a fitted effect of over 15% in size
Method in brief: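 Luminescent Caspase-Glo 3/7 read (30min, room temperature) quantified apoptosis induction. Cells were wild-type CHO-K1, treated with compound for 17hr at 37 C and 5% CO2.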

[12] = target: Cytochrome P450 2D6 (Homo sapiens) (UniProt P10635); assay: Cytochrome P450 Family 2 Subfamily D Member 6 (CYP2D6) small molecule antagonists: luciferase reporter qHTS assay (AID 1671196); note: nearly all actives have a fitted effect of over 50% in size; note: potency is the fitted concentration of half-maximal effect
Sequence of Cytochrome P450 2D6 (Homo sapiens) (P10635 whole entry, looked up): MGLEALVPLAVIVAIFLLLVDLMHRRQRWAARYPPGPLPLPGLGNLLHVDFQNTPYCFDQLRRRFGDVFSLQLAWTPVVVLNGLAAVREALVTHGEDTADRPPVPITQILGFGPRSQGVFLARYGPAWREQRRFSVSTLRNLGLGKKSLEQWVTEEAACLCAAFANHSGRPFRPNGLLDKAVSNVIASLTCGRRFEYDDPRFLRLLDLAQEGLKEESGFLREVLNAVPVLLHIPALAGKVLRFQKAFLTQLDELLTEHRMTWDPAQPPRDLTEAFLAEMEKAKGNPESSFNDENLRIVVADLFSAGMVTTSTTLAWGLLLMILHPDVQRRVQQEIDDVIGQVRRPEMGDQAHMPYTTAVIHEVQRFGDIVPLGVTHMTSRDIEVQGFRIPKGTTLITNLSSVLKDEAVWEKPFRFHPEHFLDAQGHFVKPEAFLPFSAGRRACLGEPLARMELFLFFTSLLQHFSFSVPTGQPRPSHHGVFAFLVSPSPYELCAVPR
Method in brief: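 Luminogenic proluciferin substrate, CYP2D6 enzyme; 10 min RT preincubation with compound, NADPH regeneration system added, 1 h RT. Stop/detection reagent, 20 min RT, luminescence read (RLU). Signal proportional to CYP activity.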

[13] = target: Cytochrome P450 2C19 (Homo sapiens) (UniProt P33261); assay: Cytochrome P450 Family 2 Subfamily C Member 19 (CYP2C19) small molecule antagonists: luciferase reporter qHTS assay (AID 1671197); note: nearly all actives have a fitted effect of over 65% in size; note: potency is the fitted concentration of half-maximal effect
Sequence of Cytochrome P450 2C19 (Homo sapiens) (P33261 whole entry, looked up): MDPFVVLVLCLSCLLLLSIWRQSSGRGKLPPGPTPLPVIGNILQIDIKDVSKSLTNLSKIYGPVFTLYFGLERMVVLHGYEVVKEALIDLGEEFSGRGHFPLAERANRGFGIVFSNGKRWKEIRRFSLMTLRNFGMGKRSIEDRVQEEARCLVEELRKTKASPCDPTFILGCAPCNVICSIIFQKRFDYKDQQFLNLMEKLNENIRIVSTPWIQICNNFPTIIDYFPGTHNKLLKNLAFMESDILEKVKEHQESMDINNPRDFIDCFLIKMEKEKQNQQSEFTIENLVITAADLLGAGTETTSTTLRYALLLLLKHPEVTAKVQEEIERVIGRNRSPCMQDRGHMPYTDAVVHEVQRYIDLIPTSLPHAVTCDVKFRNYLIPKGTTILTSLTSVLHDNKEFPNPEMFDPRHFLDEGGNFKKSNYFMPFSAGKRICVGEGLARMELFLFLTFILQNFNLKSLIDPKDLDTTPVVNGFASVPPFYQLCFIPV
Method in brief: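 Luminescent readout of CYP2C19 activity: luciferin product detected 20 min after adding detection reagent. Before that, compound and enzyme-substrate mix preincubated 10 min at room temperature; NADPH-regenerating system started a 1 h, 37C reaction. Ketoconazole as positive control.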

[14] = target: Cytochrome P450 2C9 (Homo sapiens) (UniProt P11712); assay: Cytochrome P450 Family 2 Subfamily C Member 9 (CYP2C9) small molecule antagonists: luciferase reporter qHTS assay (AID 1671198); note: nearly all actives have a fitted effect of over 50% in size; note: potency is the fitted concentration of half-maximal effect
Sequence of Cytochrome P450 2C9 (Homo sapiens) (P11712 whole entry, looked up): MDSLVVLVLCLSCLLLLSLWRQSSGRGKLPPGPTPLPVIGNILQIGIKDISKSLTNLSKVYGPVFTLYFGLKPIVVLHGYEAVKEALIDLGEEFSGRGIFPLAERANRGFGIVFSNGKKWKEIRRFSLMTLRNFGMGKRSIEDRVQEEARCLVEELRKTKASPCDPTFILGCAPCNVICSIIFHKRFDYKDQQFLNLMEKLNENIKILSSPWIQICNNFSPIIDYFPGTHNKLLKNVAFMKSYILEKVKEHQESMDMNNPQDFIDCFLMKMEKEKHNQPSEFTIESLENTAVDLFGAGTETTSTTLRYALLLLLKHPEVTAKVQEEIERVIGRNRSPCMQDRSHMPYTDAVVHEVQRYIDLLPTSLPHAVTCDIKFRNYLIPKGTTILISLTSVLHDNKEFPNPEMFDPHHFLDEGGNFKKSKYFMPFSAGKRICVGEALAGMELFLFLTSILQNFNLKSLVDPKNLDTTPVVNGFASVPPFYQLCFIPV
Method in brief: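 Enzyme-substrate mix preincubated with compound 10 min at room temperature; reaction started with NADPH regeneration solution, 1 h 37C. Luminescent luciferin product read after 20 min detection reagent.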

[15] = qHTS assay to identify small molecule antagonists of the progesterone receptor (PR) signaling pathway - cell viability counter screen (AID 1346798); note: nearly all actives have a fitted effect of over 50% in size; note: potency is the fitted concentration of half-maximal effect
Method in brief: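 Cytotoxicity read as CellTiter-Glo luminescence (30 min, room temperature) in the same wells as the beta-lactamase readout. HEK293T PR-UAS-bla cells in charcoal-stripped 2% FBS received compound and R5020, then 16 h at 37C, 5% CO2.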

[16] = Caspase-3/7 induction in CHO-K1 cells by small molecules, qHTS cell viability counter screen (AID 1346979); note: nearly all actives have a fitted effect of over 35% in size
Method in brief: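 Cytotoxicity counter screen: CellTiter-Fluor added to compound-treated wild-type CHO-K1 cells at 16 h (37C, 5% CO2), fluorescence measured 1 h later; same wells as caspase-3/7 measurement.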

[17] = Caspase-3/7 induction in HepG2 cells by small molecules, qHTS cell viability counter screen (AID 1346981); note: series mostly up to about 92 µM; nearly all actives have a fitted effect of over 30% in size
Method in brief: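 Fluorescence read-out of live-cell protease activity (CellTiter-Fluor) after 1 hr with reagent. This was measured in the same wells as the caspase-3/7 luminescence, on HepG2 cells exposed to DMSO-dissolved compounds for 16 hr at 37 C.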

[18] = target: Nuclear receptor subfamily 1 group I member 2 (Homo sapiens) (UniProt O75469); assay: Human pregnane X receptor (PXR) small molecule agonists, qHTS assay (AID 1346982); note: nearly all actives have a fitted effect of over 35% in size; note: potency is the fitted concentration of half-maximal effect
Sequence of Nuclear receptor subfamily 1 group I member 2 (Homo sapiens) (O75469 whole entry, looked up): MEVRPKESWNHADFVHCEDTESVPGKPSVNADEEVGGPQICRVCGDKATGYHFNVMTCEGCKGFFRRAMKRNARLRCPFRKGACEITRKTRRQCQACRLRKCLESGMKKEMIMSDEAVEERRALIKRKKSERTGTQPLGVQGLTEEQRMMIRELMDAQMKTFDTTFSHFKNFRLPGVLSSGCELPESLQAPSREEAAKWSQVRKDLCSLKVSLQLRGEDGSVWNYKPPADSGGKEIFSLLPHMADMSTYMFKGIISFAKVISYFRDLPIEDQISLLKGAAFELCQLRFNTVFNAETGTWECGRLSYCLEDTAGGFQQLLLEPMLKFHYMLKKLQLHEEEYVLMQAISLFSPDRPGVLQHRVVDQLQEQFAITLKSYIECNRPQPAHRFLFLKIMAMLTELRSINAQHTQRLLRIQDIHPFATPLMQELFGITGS
Method in brief: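 HepG2 PXR-Luc reporter line, 5% charcoal-stripped FBS; 5 hr pre-incubation, compound (DMSO) 24 hr at 37 C/5% CO2; ONE-Glo 30 min RT; luminescence read-out.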

[19] = target: Nuclear receptor subfamily 1 group I member 2 (Rattus norvegicus) (UniProt Q9R1A7); assay: Rat pregnane X receptor (rPXR) activation by small molecules, qHTS assay (AID 1346983); details: rPXR luciferase reporter cells, One-Glo luminescence, 24 h; max activation: stronger effect = higher value; note: nearly all actives have a fitted effect of over 20% in size
Sequence of Nuclear receptor subfamily 1 group I member 2 (Rattus norvegicus) (Q9R1A7 whole entry, looked up): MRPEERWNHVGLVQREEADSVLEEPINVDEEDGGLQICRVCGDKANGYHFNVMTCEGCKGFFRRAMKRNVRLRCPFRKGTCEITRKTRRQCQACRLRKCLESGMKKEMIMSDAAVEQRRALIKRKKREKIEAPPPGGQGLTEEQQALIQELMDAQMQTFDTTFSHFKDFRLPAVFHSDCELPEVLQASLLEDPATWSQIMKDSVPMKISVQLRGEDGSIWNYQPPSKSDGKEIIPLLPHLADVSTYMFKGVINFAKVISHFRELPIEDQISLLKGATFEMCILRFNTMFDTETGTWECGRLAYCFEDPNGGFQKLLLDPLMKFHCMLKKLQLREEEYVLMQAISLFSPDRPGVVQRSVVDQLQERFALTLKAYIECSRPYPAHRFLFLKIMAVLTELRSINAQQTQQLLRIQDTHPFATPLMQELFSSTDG
Method in brief: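 Luminescent readout (One-Glo luciferase, 30 min room temperature) followed 24 hr compound treatment at 37 C of rPXR cells plated 2,000 per well and preincubated 5hr; qHTS format with compounds delivered in DMSO.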

[20] = target: Nuclear receptor subfamily 1 group I member 2 (Homo sapiens) (UniProt O75469); assay: CYP3A4 induction through human pregnane X receptor (PXR) by small molecules, qHTS assay (AID 1346984); note: nearly all actives have a fitted effect of over 40% in size; note: potency is the fitted concentration of half-maximal effect
Method in brief: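 HepG2-derived DPX-2 line carrying PXR plus a CYP3A4-promoter luciferase reporter; cells plated 5 hr, compound-exposed 24 hr at 37C. CYP3A4 activity probed with 3uM (final) Luciferin-IPA for 3hr, then luciferase read after One-Glo.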
% is set by controls: 0 for no effect and ±100 for the full control effect.

Cc1occc1SSc1ccoc1C
inactive: outcome [1] | Potency [2] | Potency [3] | Potency [4] | Potency [5] | Potency [6] | Potency [7] | Potency [8] | Potency [9] | Potency [10] | Potency [11] | Potency [12] | Potency [13]
active: Potency [14] 56.4 µM

COc1cccc(CCc2ccccc2OCC(CN(C)C)OC(=O)CCC(=O)O)c1 (stereo unspecified)
inactive: outcome [1] | Potency [4] | Potency [5] | Potency [6] | Potency [7] | Potency [8] | Potency [10] | Potency [16] | Potency [11] | Potency [17] | Potency [18] | max activation [19] -1.75% | Potency [14]
active: Potency [15] 13.3 µM | Potency [3] 2.98 µM | Potency [9] 26.6 µM | Potency [20] 12.6 µM | Potency [12] 0.692 µM | Potency [13] 34.7 µM

CCCCCCCCCC(=O)N(C)C
inactive: outcome [1] | Potency [2] | Potency [3] | Potency [4] | Potency [5] | Potency [6] | Potency [7] | Potency [8] | Potency [9] | Potency [10] | Potency [11] | Potency [17] | Potency [12]
active: Potency [18] 62.1 µM | Potency [13] 36.1 µM | Potency [14] 40.5 µM

CO[Si](CCCNCCNCCN)(OC)OC
inactive: outcome [1] | Potency [15] | Potency [3] | Potency [4] | Potency [5] | Potency [6] | Potency [7] | Potency [8] | Potency [9] | Potency [10] | Potency [16] | Potency [11] | Potency [17] | Potency [18] | Potency [12] | Potency [13] | Potency [14]

CCN(CC)CCCN(c1ccccc1)C1Cc2ccccc2C1
active: Potency [9] 23.7 µM
inactive: outcome [1] | Potency [2] | Potency [4] | Potency [5] | Potency [6] | Potency [10] | Potency [16] | Potency [11] | Potency [17] | Potency [18] | max activation [19] -18.4% | Potency [20] | Potency [14]

O=C[C@H](O)[C@H](O)[C@H](O)CO
inactive: outcome [1] | Potency [2] | Potency [3] | Potency [4] | Potency [5] | Potency [6] | Potency [7] | Potency [8] | Potency [9] | Potency [10] | Potency [16] | Potency [11] | Potency [17] | Potency [12] | Potency [13] | Potency [14]
